# Test results taken from article PMC5540273 (PLoS ONE, 2017).
# Assays:
# Details in all cases: concentration: 1 μM,replicates: in singlicate; n = 1
# MAPKAPK5 = test system: MAPKAPK5
# MARK1 = test system: MARK1
# MARK2 = test system: MARK2
# MARK3 = test system: MARK3
# MARK4 = test system: MARK4
# MAST1 = test system: MAST1
# MEK1 = test system: T1, MEK1
# T1 construct: gene MAP2K1
# MEK2 = test system: T2, MEK2
# T2 construct: gene MAP2K2
# MEK3 = test system: T3, MEK3
# T3 construct: gene MAP2K3
# MEK4 = test system: T4, MEK4
# T4 construct: gene MAP2K4
# 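Also: KINOMEscan kinase panel screen.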
SMILES,%Inh (MAPKAPK5),%Inh (MARK1),%Inh (MARK2),%Inh (MARK3),%Inh (MARK4),%Inh (MAST1),%Inh (MEK1),%Inh (MEK2),%Inh (MEK3),%Inh (MEK4)
CC(C)S(=O)(=O)N1CCN(Cc2ccc3c(c2)nc(NC(=O)c2ccsc2)n3C[C@H](O)c2ccccc2)CC1 [GW635815],0%,6%,34%,43%,18%,0%,0%,0%,0%,9%
Cc1ccc(C(=O)Nc2ccc(Oc3ccc4nc(NC(=O)C5CC5)cn4c3)c(F)c2)c(=O)n1-c1ccccc1,0%,0%,0%,32%,15%,31%,0%,29%,0%,0%
CS(=O)c1ccc(-c2coc3ccc(-c4n[nH]c(=O)o4)cc23)cc1 (stereo not drawn),11%,15%,23%,0%,22%,6%,17%,18%,25%,43%
Cc1cccc2c(-c3ccncc3)c(-c3ccc(F)cc3)nn12.Cl [GW461487],0%,0%,0%,0%,0%,0%,39%,0%,0%,52%
COc1cc2nccc(Nc3ccc(Oc4ccccc4)cc3)c2cc1OC.Cl [GI261656],0%,0%,0%,0%,0%,3%,96.9%,92.5%,0%,11%
COc1cc(Nc2nccc(N3CCC(NC(=O)c4cccc(C#N)c4)C3)n2)cc(OC)c1OC (stereo not drawn) [GSK1379751],0%,100%,0%,0%,100%,0%,0%,0%,0%,19%
Cn1ccc2ncnc(Oc3ccc(NC(=O)Nc4ccnc(C(F)(F)F)c4)c(Cl)c3)c21,0%,0%,0%,0%,0%,0%,4%,15%,8%,0%
N#Cc1cccc(C(=O)NC2CCN(c3ccnc(Nc4ccc(F)cc4)n3)C2)c1 (stereo not drawn) [GSK1379708],0%,0%,0%,0%,16%,0%,0%,0%,0%,17%
Cn1ccc2ncnc(Oc3ccc(NC(=O)Nc4cncc(C(F)(F)F)c4)c(Cl)c3)c21,0%,0%,23%,0%,11%,6%,0%,0%,0%,1%
O=C(Nc1n[nH]c2cc(-c3ccco3)ccc12)C1CC1 [SB-737447],12%,12%,39%,42%,0%,30%,0%,0%,30%,18%
CN1CCN(CCCNc2nccc(-c3c(-c4ccc(F)cc4)nn4cc(C(N)=O)ccc34)n2)CC1 [GW622475],0%,9%,15%,0%,21%,0%,0%,18%,0%,12%
C[C@@H](Oc1cc(-n2cnc3cc(-c4cnn(C)c4)ccc32)sc1C(N)=O)c1ccccc1Cl [GSK580432],0%,63%,61%,82%,59%,0%,0%,0%,0%,18%
CN(c1ccccc1CNc1nc(Nc2ccc3c(c2)CC(=O)N3)ncc1C(F)(F)F)S(C)(=O)=O,0%,53%,37%,80%,67%,0%,1%,0%,93.1%,84%
OCCn1cc(-c2cnc3nnn(Cc4ccc5ncccc5c4)c3n2)cn1,0%,0%,0%,0%,0%,0%,0%,0%,0%,0%
CCN1CCN(CCCC(=O)Nc2n[nH]c3nc(-c4ccc(O)cc4)c(Br)cc23)CC1 [SB-731579],0%,35%,20%,0%,14%,65%,0%,0%,15%,0%
COC(=O)c1cccc(NC(=O)NC2CCN(c3ccnc(NCc4ccc(F)cc4)n3)CC2)c1 [GSK1379860],0%,0%,0%,0%,0%,0%,0%,0%,0%,0%
Cn1ccc2ncnc(Oc3ccc(NC(=O)Nc4cc(C(C)(C)C)on4)c(Cl)c3)c21,50%,4%,0%,0%,14%,0%,23%,41%,15%,9%

SMILES,%Inh (MAPKAPK5),%Inh (MARK1),%Inh (MARK2),%Inh (MARK3),%Inh (MARK4),%Inh (MAST1),%Inh (MEK1),%Inh (MEK2),%Inh (MEK3),%Inh (MEK4)
Cc1ccc(CC(=O)N2CCc3cc(-c4cn(C)c5ncnc(N)c45)ccc32)cc1 [GSK2634758],0%,2%,0%,0%,12%,8%,0%,0%,0%,22%
NC(=O)c1ccc(-c2cc3ncnc(SCC(=O)O)c3s2)cc1,0%,0%,8%,0%,0%,0%,0%,34%,9%,0%
CC(=O)Nc1ccc(-c2cc3ncnc(SCC(=O)O)c3s2)cc1,0%,0%,17%,0%,2%,0%,0%,0%,6%,18%
Cn1cc(-c2cccc3c(N)c(C(N)=O)nnc23)cn1,0%,0%,27%,0%,18%,17%,5%,21%,60%,19%
CCOC(=O)N1CCC(n2cnc(-c3ccc(F)cc3)c2-c2ccnc(N)n2)CC1 [SB-219952],13%,15%,17%,0%,28%,2%,3%,27%,45%,18%
CCNCC(Cc1ccccc1)NC(=O)c1cc(Br)c(-c2ccnc3[nH]ccc23)s1.Cl.Cl (stereo not drawn) [GSK1383280],0%,12%,72%,69%,0%,0%,0%,0%,89%,57%
Cc1ccn2nc(-c3ccc(F)cc3)c(-c3ccncc3)c2c1.Cl [GW457859],0%,0%,0%,0%,0%,64%,0%,48%,0%,0%
O=c1[nH]cc(-c2ccc(O)cc2)c2sc(-c3ccncc3)cc12 [GSK1033723],0%,0%,0%,0%,1%,0%,0%,0%,0%,0%
CCn1c(-c2nonc2N)nc2cncc(Br)c21 [SB-738004],0%,0%,21%,0%,6%,53%,22%,29%,49%,0%
CCCC(=O)Nc1n[nH]c2ncccc12 [SB-601436],5%,0%,0%,0%,0%,0%,0%,13%,21%,14%
O=C(NCC1CC1)c1ccc(-c2cc(C(=O)NC3CC3)ccc2F)cc1 [GW810445],0%,0%,0%,0%,2%,36%,2%,13%,0%,0%
O=C(Nc1ccc(Oc2ccc3nc(NC(=O)C4CC4)cn3n2)c(F)c1)c1cccn(-c2ccccc2)c1=O,0%,0%,0%,29%,0%,10%,0%,25%,0%,0%
FC(F)(F)c1cc(Br)cc(Nc2nccc(-c3cnn4ncccc34)n2)c1 [GW810578],0%,0%,0%,0%,0%,45%,3%,14%,90.3%,21%
CSc1nccc(-c2c(-c3ccc(F)cc3)ncn2CCCN2CCOCC2)n1.Cl [SB-217146],0%,15%,0%,40%,20%,6%,30%,43%,33%,16%
C[C@@H]1CNc2c(sc3ccc4nc(-c5ccc(O)cc5)ccc4c23)C(=O)N1,99.9%,26%,7%,17%,17%,48%,1%,23%,51%,0%
Cc1cccc(-c2nc(Nc3ccncc3)c3sccc3n2)n1 [GW869641],9%,23%,34%,20%,30%,23%,25%,20%,32%,35%
